# Earlier results, collected in PubChem BioAssay AID977611.
# Screen size: about 3,900 compounds; about 3,900 (100%) were called active. No cut-off is given here; in the data, nearly all actives have Kd up to about 4200 µM. The set was probably picked from earlier hits. The list shows a part of the results. Where a SMILES comes first, the peptide text is derived from it. Square brackets hold non-standard residues; d marks the D form. Peptide text beside a SMILES is read from it. [ ]: non-standard residue; d: D form. Orn(CH(NH2)2) = NC(N)NCCC[C@H](N)C(=O)O
# Assay: PubChem AID 977611
# Conditions: PDB protein-ligand complexes, literature Kd
structure (smiles),measurement,setting,value
CCCCCCCC(=O)OC[C@H](CO[P+](O)(O)OCC[N+](C)(C)C)OC(=O)CCCCCCC,Kd,"protein: Matrix protein p17, PDB entry 2lya",65 µM (active)
CCCCCCCC(=O)OC[C@H](CO[P+](O)(O)OC[C@H](N)C(=O)O)OC(=O)CCCCCCC,Kd,"protein: Matrix protein p17, PDB entry 2lyb",35 µM (active)
CC(C)C[C@H](CNC(=O)Cc1c[nH]c2ccccc12)Cc1ccc2c(c1C(=O)O)OCO2,Kd,"protein: HIV integrase, PDB entry 4cjq",256 µM (active)
CC(C)C[C@H](CNC(=O)c1ccncc1)Cc1ccc2c(c1C(=O)O)OCO2,Kd,"protein: HIV INTEGRASE, PDB entry 4cj4",432 µM (active)
CC(C)C[C@H](CNC(=O)CCCN)Cc1ccc2c(c1C(=O)O)OCO2,Kd,"protein: HIV integrase, PDB entry 4ck3",268 µM (active)
CC(C)C[C@H](CNC(=O)c1cccnc1)Cc1ccc2c(c1C(=O)O)OCO2,Kd,"protein: HIV integrase, PDB entry 4cjp",481 µM (active)
NC(=O)CC[C@H](NC(=O)c1ccc(O[C@@H]2O[C@H](CO)[C@H](O)[C@H](O)[C@H]2O)cc1)C(=O)N[C@@H](CCCNC(N)N)C(=O)N[C@@H](CO)C(N)=O,Kd,"protein: PA-I galactophilic lectin, PDB entry 4lkd",4.5 µM (active)
NCCCC[C@H](NC(=O)[C@H](Cc1c[nH]c2ccccc12)NC(=O)c1ccc(O[C@@H]2O[C@H](CO)[C@H](O)[C@H](O)[C@H]2O)cc1)C(=O)N[C@@H](Cc1ccc(O)cc1)C(N)=O,Kd,"protein: PA-I galactophilic lectin, PDB entry 4lkf",4.3 µM (active)
NC(=O)CNC(=O)[C@H](Cc1c[nH]c2ccccc12)NC(=O)c1ccc(O[C@@H]2O[C@H](CO)[C@H](O)[C@H](O)[C@H]2O)cc1,Kd,"protein: PA-I galactophilic lectin, PDB entry 4lke",4.3 µM (active)
CC[C@H](C)[C@H](NC(=O)[C@H](CO)NC(=O)[C@H](CCCCN)NC(=O)[C@@H](NC(=O)[C@H](Cc1cnc[nH]1)NC(=O)[C@H](CCC(=O)O)NC(=O)[C@@H]1CCCN1C(=O)[C@H](CCCNC(N)N)NC(=O)[C@@H]1CCCN1C(=O)[C@H](C)NC(=O)[C@@H](NC(=O)[C@@H](NC(=O)[C@@H]1CCCN1C(=O)[C@@H]1CCCN1)C(C)C)[C@@H](C)CC)[C@@H](C)O)C(=O)N[C@@H](Cc1ccc(O)cc1)C(=O)N[C@H](C(=O)N[C@@H](CCCNC(N)N)C(=O)N[C@@H](CO)C(=O)O)[C@@H](C)O (H-PPVIAP[Orn(CH(NH2)2)]PEHTKSIYT[Orn(CH(NH2)2)]S-OH),Kd,"protein: the SH3 Domain of ?PIX, PDB entry 2df6",1.05 µM (active)
CC(C)C[C@H](NC(=O)[C@H](Cc1ccc(O)cc1)NC(=O)[C@@H]1CCCN1C(=O)[C@@H]1CCCN1)C(=O)N1CCC[C@H]1C(=O)N[C@@H](CCCNC(N)N)C(=O)N1CCC[C@H]1C(=O)N[C@@H](CCCNC(N)N)C(=O)O (H-PPYLP[Orn(CH(NH2)2)]P[Orn(CH(NH2)2)]-OH),Kd,"protein: Chaperone protein DnaK, PDB entry 4ezo",0.3 µM (active)
CC[C@H](C)[C@H](NC(=O)[C@@H](NC(=O)[C@@H]1CCCN1C(=O)[C@H](CCCNC(N)N)NC(=O)[C@H](CCCNC(N)N)NC(=O)[C@@H]1CCCN1)C(C)C)C(=O)N[C@@H](CCSC)C(=O)N[C@@H](CCCNC(N)N)C(N)=O (H-P[Orn(CH(NH2)2)][Orn(CH(NH2)2)]PVIM[Orn(CH(NH2)2)]-NH2),Kd,"protein: Chaperone protein DnaK, PDB entry 4ezt",7.4 µM (active)
CC[C@H](C)[C@H](NC(=O)[C@@H]1CCCN1C(=O)[C@H](CCCNC(N)N)NC(=O)[C@@H]1CCCN1C(=O)[C@@H]1CCCN1)C(=O)N[C@@H](Cc1ccc(O)cc1)C(=O)N[C@@H](CC(N)=O)C(=O)O (H-PP[Orn(CH(NH2)2)]PIYN-OH),Kd,"protein: Chaperone protein DnaK, PDB entry 4ezq",6.3 µM (active)
